The target of test [1] is Methanococcus maripaludis chaperonin (MmCpn) (UniProt Q6LX38). The experiment in a line: High-Throughput Screening for Modulators of Cytosolic Chaperonin Activity: MmCpn Primary Screen (AID 488978).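 Also: 50 nM MmCpn enzyme hydrolysing 30 µM ATP at 37 °C; 0% is about no effect.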 The method in brief:
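ADP formation read by HTRF Transcreener, 665/590 nm emission after 320 nm excitation. Enzyme: archaeal chaperonin at 50 nM final; substrate ATP 30 uM final; 10 min, 37C, after 5 min compound preincubation at RT.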

Test [2] deals with Transient receptor potential cation channel subfamily V member 1 (Homo sapiens) (UniProt Q8NER1). Briefly: HTS Assay for Compounds that Act as Enhancers of the Vanilloid Receptor 1 (AID 488979). Also: 0% is about no effect. Summed up:
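TRPV1 cells loaded with Fluo-8 calcium dye; compound added and Ca2+ signal (ex 480/em 520 nm) followed 3 min, then capsaicin at EC20 added and read 2 more min to detect enhancement.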

Test [3] addresses Thyrotropin receptor (Homo sapiens) (UniProt P16473). Briefly: qHTS Assay for Antagonists of the Thyroid Stimulating Hormone Receptor (AID 488980). Also: series mostly up to about 58 µM; 0% is about no effect. The method in brief: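 TSHR-HEK293 cells; 70 uM RO 20-1724 PDE inhibitor; compound + EC80 TSH (4 nM final); anti-cAMP cryptate antibody/cAMP-d2 in lysis buffer, 30 min RT; HTRF 665/620 nm read.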
(qHTS replaces the single test concentration by a dilution series.)

Test [4] concerns the target D(1A) dopamine receptor (Homo sapiens) (UniProt P21728). The experiment in a line: HTS Assay for Allosteric Agonists of the Human D1 Dopamine Receptor: Primary Screen for Potentiators (AID 488982). Also: 0% is about no effect. Summed up:
(§1)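 Tetracycline-induced HEK293 Trex D1 cells with forced coupling to calcium, loaded with no-wash calcium dye; kinetic fluorescence read 180 s after compound addition for agonism, then a further 180 s after an EC20 dopamine challenge for potentiation.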

Test [5] has the same target. Briefly: HTS Assay for Allosteric Agonists of the Human D1 Dopamine Receptor: Primary Screen for Antagonists (AID 488983).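 Also: calcium flux response to an EC80 dopamine challenge measured with no-wash dye; nearly all actives have a fitted effect of over 65% in size.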 Also: potency is read from the fitted curve at half-maximal effect. The method in brief: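 Calcium-flux read-out in inducible HEK293 T-REx cells expressing D1, dye-loaded 30–90 min at room temperature. Kinetic reads: 180 s after compound (agonist phase), then 180 s after an EC80 dopamine challenge.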
Test [6] in a line: Validation screen for small molecules that induce genotoxicity in human embryonic kidney (HEK293T) cells expressing luciferase-tagged ELG1 (AID 493106). Also: potency is read from the fitted curve at half-maximal effect. Summed up:
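ELG1-luciferase reporter readout (ONE-Glo, 30 min, room temperature) after 16 hr compound treatment at 37 °C of HEK293T cells at 2,000 per well. Rising luminescence flags genotoxic stress.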

Test [7] addresses Thyrotropin-releasing hormone receptor (Homo sapiens) (UniProt P34981). The experiment in a line: qHTS for Small Molecule Agonists and Allosteric Enhancers of Human TRH Receptor: Validation Screen for Agonists (AID 493127;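 active = calcium activation more than 3 SD above the typical response in the agonist read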;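 also: intracellular calcium rise by fluo-8 fluorescence before TRH EC20 addition; 0% is about no effect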). The following applies: TRH receptor agonist cell assay; at 2 µM; stronger effect = higher value. Summed up:
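Compound-evoked intracellular calcium release in fluo-8-loaded TRHR cells, read kinetically on FDSS (Ex 480/Em 530, 1 s/cycle) after 23 nL pintool transfer. Agonist phase preceded 10 nM TRH EC20 addition.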

Test [8] is described as follows: Nrf2 qHTS screen for inhibitors: Validation (AID 493153; active = well fitted inhibition curve with a large enough effect in the main read-out, with a control signal flat, not every such curve was filed as active). The following applies: Potency: luciferase luminescence; viability change: measured here: cytotoxicity max response. The method in brief: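 Concentration-response on A549 ARE_Fluc reporter cells exposed 18-24 h at 37 C, 5% CO2. Cytotoxicity read first by CellTiter-Fluor fluorescence (Ex 405/Em 525), then Nrf2 inhibition by BugLite luminescence after 15 min.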

Test [9] in a line: qHTS for Inhibitors of Cell Surface uPA Generation: Validation Assay (AID 493164).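 Also: RAW 264.7 macrophage cells exposed to compound for 18 h; 0% is about no effect.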 The method in brief: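 ATP-Lite luminescence read-out: ATP remains high when uPA activity-dependent LF translocation into the cytoplasm is blocked. RAW 264.7 cells, 18 h compound exposure at 37 C; 7-point titration, 2.45 nM to 38.3 uM final.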
Test [10] concerns the target Galactokinase (Homo sapiens) (UniProt P51570). The experiment in a line: qHTS Validation Assay for Inhibitors of Human Galactokinase (GALK) (AID 493189). Also: 0% is about no effect. Summed up: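 Luminescence from leftover ATP (Kinase-Glo Plus, 10 min) served as read-out after a 1 h room-temperature reaction of 5 nM GALK, 100 uM galactose and 35 uM ATP at pH8.0.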
The nature of test [11]: Validation screen for small molecules that induce DNA re-replication in SW480 colon adenocarcinoma cells (AID 504364). Also: 0% is about no effect. Summed up:
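Image-based DNA content read-out: Hoechst stain 40 min, total nuclear fluorescence intensity (ex 405 nm, em 500-530 nm) after 48 h compound exposure of 250 SW480 cells/well at 37 C, 5% CO2, versus DMSO vehicle.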

In test [12] the target is Phosphoglycerate kinase, glycosomal (Trypanosoma brucei brucei) (UniProt P07378). The experiment in a line: qHTS Validation Assay to Find Inhibitors of Phosphoglycerate Kinase (AID 504547).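 Also: control wells lack PGK and mark full inhibition.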 Summed up:
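Compounds are pinned into the substrate/PGK mixture, and GAPDH (100nM final) is added to start the reaction by producing 1,3-BPG. After 60 minutes at room temperature, Kinase-Glo Plus is added and luminescence is measured 10 minutes later.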

Test [13] concerns the target phosphoglycerate mutase (Leishmania major) (UniProt Q4Q090). The experiment in a line: qHTS Validation Assay to Find Inhibitors of Phosphoglycerate Mutase (AID 504548). Also: series mostly up to about 58 µM; % is scaled to controls: 0 for no effect and ±100 for the full control effect. The settings on record: Potency: inhibition qHTS. The method in brief: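 Lm PGAM 1.25nM final; 100 mM TEA pH 7.6, 5 mM MgCl2, 0.01% Tween-20; 45 min RT; Kinase-GloPlus, 10 min; end-point luminescence. Enzyme-free wells as negative controls.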

Test [14] concerns the target Ubiquitin carboxyl-terminal hydrolase 1 (Homo sapiens) (UniProt O94782). Briefly: Inhibitors of USP1/UAF1: Pilot qHTS (AID 504865).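 Also: rhodamine fluorescence freed from ubiquitin-rhodamine substrate followed over time; top concentration of the series differs between compounds; % is scaled to controls: 0 for no effect and ±100 for the full control effect; nearly all actives have a fitted effect of over 35% in size.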 The method in brief:
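1nM USP1/UAF1 + cpd, 15 min RT; start w/ Ub-Rho 150nM final; kinetic FL 480/540 nm, 6 reads q60 s. Buffer 50mM HEPES pH 7.8, 0.5mM EDTA, 1mM TCEP, 0.01% Tween-20, 0.1 mg/ml BSA.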

The nature of test [15]: qHTS for Inhibitors of ATXN expression: Validation of Cytotoxic Assay (AID 588349). Also: potency is read from the fitted curve at half-maximal effect. Summed up:
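Cytotoxicity counter-screen: ATP-based luminescent viability (CellTiter Glo) after 72 hr exposure of HEK293 cells to a compound titration at 37 degrees C.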

The target in test [16] is Peptidyl-prolyl cis-trans isomerase NIMA-interacting 1 (Homo sapiens) (UniProt Q13526). Briefly: qHTS Validation Assay to Find Inhibitors of Pin1 (AID 504536; active = well fitted inhibition curve with a large enough effect in the polarisation, with a control signal flat, not every such curve was filed as active; the % refers to the polarisation;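 also: 0% = full Pin1 enzyme wells and -100% = no-enzyme wells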). Summed up:
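Fluorescence polarization competition: compounds (titration) displace HiFluor-488-labeled Pin1-1b peptide from Pin1 (0.3 uM final) in pH 7.5 HEPES buffer with DTT, 10 min at room temperature; %Activity normalized to no-enzyme wells, curves fitted.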

Test [17] concerns the target D(1A) dopamine receptor (Homo sapiens) (UniProt P21728). The experiment in a line: HTS Assay for Allosteric Agonists of the Human D1 Dopamine Receptor: Primary Screen for Agonists (AID 488981). Also: 0% is about no effect. Summed up: as §1
Test [18] addresses ATPase family AAA domain-containing protein 5 (Homo sapiens) (UniProt Q96QE3). The experiment in a line: Validation screen for small molecules that inhibit ELG1-dependent DNA repair in human embryonic kidney (HEK293T) cells expressing luciferase-tagged ELG1 (AID 493107).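 Also: series mostly up to about 46 µM; % is scaled to controls: 0 for no effect and ±100 for the full control effect; inhibitors lower the ELG1-luciferase luminescence signal; nearly all actives have a fitted effect of over 70% in size.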 Summed up:
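Luciferase read-out, ONE-Glo, 30 min at room temperature, follows 16 h co-exposure at 37 C of compound and the DNA-damaging agent 5-fluorouridine. Cells: HEK293T with ELG1-luciferase fusion, 2,000 per well, DMSO as vehicle.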

The structures appear in SMILES notation. Results filed as inconclusive are left out. Calls of active or inactive are those of the source. Unless noted, calls follow the shape of the dose curve; as a rule, active = well fitted curve in the direction sought with a large enough effect; inconclusive = small, poorly fitted or top-dose-only effect, or another doubt; inactive = no such curve, though single readings can be large; an effect the other way counts as inactive or inconclusive.

Chain of Phosphoglycerate kinase, glycosomal (Trypanosoma brucei brucei) (P07378 whole entry, looked up): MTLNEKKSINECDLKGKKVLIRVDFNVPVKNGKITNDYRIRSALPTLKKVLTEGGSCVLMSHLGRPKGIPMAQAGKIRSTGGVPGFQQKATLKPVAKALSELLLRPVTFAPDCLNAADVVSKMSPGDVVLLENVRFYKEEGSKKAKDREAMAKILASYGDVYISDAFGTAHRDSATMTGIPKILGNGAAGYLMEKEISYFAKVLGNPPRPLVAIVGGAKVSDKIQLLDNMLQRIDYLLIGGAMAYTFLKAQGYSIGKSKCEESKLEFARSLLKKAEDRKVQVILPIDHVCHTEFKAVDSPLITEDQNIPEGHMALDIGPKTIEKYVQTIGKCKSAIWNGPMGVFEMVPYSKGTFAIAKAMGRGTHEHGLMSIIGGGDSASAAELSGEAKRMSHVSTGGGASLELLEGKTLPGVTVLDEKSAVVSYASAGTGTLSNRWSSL
Chain of Galactokinase (Homo sapiens) (P51570 whole entry, looked up): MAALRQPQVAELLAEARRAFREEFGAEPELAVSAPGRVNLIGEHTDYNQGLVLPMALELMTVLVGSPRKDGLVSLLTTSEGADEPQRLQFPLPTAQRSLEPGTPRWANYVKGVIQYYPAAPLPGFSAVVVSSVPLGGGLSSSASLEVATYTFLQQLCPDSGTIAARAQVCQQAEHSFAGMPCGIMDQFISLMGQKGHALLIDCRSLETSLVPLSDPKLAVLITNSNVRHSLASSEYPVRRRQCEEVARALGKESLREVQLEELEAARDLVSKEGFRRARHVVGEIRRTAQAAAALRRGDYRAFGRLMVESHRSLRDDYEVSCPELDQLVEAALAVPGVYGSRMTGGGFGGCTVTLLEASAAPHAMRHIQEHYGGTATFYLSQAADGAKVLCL
Chain of Transient receptor potential cation channel subfamily V member 1 (Homo sapiens) (Q8NER1 whole entry, looked up): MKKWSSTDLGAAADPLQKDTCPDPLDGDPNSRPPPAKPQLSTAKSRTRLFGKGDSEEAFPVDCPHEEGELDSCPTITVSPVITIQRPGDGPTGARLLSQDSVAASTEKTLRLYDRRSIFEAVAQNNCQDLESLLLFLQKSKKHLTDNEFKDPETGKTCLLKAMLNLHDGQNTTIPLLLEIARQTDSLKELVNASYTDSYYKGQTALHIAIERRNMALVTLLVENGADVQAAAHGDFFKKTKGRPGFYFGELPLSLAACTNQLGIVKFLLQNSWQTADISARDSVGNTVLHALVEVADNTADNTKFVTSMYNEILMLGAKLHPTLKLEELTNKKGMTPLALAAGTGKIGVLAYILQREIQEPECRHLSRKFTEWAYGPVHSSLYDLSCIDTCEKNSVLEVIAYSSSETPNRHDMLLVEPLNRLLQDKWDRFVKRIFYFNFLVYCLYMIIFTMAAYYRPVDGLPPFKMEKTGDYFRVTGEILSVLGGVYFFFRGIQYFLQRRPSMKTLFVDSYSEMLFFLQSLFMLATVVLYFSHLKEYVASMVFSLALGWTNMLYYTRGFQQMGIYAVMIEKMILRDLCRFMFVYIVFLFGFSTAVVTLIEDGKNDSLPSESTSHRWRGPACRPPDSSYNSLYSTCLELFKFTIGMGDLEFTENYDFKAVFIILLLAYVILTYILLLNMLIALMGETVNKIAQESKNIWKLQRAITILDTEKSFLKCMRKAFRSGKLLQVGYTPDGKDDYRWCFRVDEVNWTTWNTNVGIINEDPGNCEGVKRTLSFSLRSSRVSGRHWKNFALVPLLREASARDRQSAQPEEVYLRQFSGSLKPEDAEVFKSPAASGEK
Chain of Thyrotropin-releasing hormone receptor (Homo sapiens) (P34981 whole entry, looked up): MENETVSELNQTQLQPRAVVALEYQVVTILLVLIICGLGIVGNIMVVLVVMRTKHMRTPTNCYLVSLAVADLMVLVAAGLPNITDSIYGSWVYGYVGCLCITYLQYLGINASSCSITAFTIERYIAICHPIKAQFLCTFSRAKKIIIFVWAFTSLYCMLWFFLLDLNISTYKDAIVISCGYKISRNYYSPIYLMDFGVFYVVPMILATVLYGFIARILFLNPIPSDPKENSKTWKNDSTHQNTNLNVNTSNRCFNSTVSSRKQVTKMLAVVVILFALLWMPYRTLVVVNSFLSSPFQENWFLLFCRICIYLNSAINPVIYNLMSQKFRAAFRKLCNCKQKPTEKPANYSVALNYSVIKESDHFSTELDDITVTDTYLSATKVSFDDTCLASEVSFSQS
Chain of Thyrotropin receptor (Homo sapiens) (P16473 whole entry, looked up): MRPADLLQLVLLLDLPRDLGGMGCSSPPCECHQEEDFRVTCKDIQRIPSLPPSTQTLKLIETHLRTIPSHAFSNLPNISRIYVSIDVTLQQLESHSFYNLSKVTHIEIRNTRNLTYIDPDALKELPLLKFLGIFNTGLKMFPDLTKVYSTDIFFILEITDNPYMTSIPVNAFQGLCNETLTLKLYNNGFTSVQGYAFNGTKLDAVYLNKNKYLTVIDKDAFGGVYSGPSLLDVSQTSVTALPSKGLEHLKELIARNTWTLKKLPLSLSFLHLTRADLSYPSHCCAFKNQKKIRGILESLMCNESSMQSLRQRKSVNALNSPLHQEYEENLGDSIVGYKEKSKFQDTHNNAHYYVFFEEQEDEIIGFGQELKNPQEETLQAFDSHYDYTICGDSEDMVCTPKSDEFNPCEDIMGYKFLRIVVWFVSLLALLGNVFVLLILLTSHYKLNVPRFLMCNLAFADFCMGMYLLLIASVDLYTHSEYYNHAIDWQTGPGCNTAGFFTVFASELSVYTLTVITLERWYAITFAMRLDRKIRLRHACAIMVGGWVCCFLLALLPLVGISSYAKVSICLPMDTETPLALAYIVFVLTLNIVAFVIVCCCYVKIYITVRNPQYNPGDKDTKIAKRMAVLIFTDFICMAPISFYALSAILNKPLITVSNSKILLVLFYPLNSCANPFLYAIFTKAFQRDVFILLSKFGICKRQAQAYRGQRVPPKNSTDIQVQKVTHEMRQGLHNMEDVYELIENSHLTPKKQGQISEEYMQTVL
Chain of phosphoglycerate mutase (Leishmania major) (Q4Q090 1-553): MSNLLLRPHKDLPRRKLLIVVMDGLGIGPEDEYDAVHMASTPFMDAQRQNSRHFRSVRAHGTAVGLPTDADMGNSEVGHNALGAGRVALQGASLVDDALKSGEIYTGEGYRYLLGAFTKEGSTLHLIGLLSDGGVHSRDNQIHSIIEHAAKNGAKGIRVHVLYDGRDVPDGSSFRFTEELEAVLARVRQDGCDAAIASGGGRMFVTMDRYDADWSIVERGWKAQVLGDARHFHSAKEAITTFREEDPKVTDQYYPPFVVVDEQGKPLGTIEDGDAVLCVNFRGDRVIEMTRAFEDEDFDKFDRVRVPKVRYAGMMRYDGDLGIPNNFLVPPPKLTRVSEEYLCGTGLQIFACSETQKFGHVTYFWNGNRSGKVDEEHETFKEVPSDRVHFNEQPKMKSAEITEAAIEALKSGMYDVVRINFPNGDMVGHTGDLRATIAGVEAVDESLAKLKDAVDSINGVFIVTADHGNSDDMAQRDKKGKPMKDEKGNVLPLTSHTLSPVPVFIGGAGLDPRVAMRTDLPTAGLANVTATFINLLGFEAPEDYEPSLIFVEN
Chain of Methanococcus maripaludis chaperonin (MmCpn) (Q6LX38 1-543): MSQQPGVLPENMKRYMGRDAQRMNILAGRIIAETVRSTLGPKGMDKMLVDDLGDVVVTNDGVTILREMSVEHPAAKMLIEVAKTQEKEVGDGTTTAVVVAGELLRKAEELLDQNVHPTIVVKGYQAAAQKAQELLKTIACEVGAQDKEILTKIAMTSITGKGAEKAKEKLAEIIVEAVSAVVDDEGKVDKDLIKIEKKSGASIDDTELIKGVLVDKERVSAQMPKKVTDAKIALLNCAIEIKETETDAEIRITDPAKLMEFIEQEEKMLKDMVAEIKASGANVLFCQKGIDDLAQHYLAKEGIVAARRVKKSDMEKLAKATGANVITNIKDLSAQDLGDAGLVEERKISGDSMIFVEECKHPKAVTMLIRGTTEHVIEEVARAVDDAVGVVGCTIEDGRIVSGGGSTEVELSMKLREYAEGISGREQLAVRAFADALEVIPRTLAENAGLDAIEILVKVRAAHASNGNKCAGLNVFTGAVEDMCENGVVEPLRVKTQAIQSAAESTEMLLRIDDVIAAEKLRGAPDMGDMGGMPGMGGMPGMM
Chain of D(1A) dopamine receptor (Homo sapiens) (P21728 whole entry, looked up, the tested form may be a part): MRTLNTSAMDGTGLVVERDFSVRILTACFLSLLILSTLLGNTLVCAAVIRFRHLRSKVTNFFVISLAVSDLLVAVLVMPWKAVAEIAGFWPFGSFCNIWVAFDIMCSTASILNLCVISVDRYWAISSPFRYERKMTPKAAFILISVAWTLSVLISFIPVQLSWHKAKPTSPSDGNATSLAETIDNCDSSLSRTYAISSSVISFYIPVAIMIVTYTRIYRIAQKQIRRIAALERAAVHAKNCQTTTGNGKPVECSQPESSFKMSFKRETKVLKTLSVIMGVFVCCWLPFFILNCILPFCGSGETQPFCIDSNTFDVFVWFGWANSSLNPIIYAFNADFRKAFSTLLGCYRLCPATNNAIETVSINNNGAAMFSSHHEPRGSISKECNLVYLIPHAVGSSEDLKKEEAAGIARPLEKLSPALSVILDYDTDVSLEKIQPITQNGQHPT
Chain of Peptidyl-prolyl cis-trans isomerase NIMA-interacting 1 (Homo sapiens) (Q13526 whole entry, looked up): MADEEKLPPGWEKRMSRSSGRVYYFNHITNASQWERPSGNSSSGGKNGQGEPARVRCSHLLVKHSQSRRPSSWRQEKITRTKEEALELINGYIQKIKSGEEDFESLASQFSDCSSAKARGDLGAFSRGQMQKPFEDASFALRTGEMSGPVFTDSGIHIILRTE

As for `O=C(O)CCCC[C@@H]1CCSS1`, the compound was called inactive in test [1], in test [2], in test [3] and in test [9]. The Potency entry in [4], in [5], in test [6], in test [8], in test [10] and in test [11] was “inactive” throughout. In addition, the Potency entry in [12], in [13], in test [14] and in test [15] was “inactive” throughout. For the same compound, the activation in test [7] was 0.438% (inactive). Further, the viability change in test [8] was determined as 5.5%.
On to `CN(C)c1ccc(/C=C2\C(=O)Nc3ccccc32)cc1`, for which the outcome in [1], in test [2], in test [3] and in test [9] was inactive. Further, the Potency entry in test [4], in [5], in test [10], in test [11], in test [16] and in [12] was “inactive” each time. The Potency result in test [13], in test [14] and in test [15] was “inactive” in each case. Also, the Potency in test [6] is 1.83 µM (active). The activation in test [7] is -8.75% (inactive).
`CCCCCCCCCCCCCCCCCC(=O)NCC(COP(=O)([O-])OCC[N+](C)(C)C)OCC` (stereo not drawn): the result in test [1], in test [2], in test [3] and in [9] was inactive. Also, the results for the Potency in test [5] and in test [15] were 12.6 µM (active) and 17.8 µM (active), respectively. The activation in [7] was 2.19% (inactive). The Potency entry in test [8], in test [10], in test [12] and in [13] was “inactive” throughout. For the same compound, the viability change in test [8] is 1.48%.
Take `N#C/C(=C\c1ccc(O)c(O)c1)C(=O)NCCCc1ccccc1`: the compound was called inactive in test [1], in test [2] and in test [3]. Further, the Potency entry in [4], in test [6], in test [10], in test [12] and in test [13] was “inactive” throughout. Also, the activation in test [7] was 0.625% (inactive).
For `CC(C)NC[C@H](O)COc1cccc2[nH]ccc12`, the compound was called inactive in [1], in [2] and in test [3]. Also, the Potency entry in [4], in test [6], in [10], in [11], in test [12] and in test [14] was “inactive” each time. In addition, in test [15], the Potency result was “inactive”. Further, the activation in test [7] was 1.12% (inactive).
`CN1CCC[C@H]1c1cccnc1`: the compound was called inactive in [1], in test [2] and in test [9]. Also, the Potency entry in test [17], in test [5], in test [6], in test [18], in [8] and in test [10] was “inactive” in each case. Further, the Potency result in test [11], in test [12], in [13], in [14] and in test [15] was “inactive” in each case. For the same compound, the activation in test [7] is 0.5% (inactive). Further, the viability change in test [8] was -3.72%.
Turning to `NC(N)=NC(=O)c1nc(Cl)c(N2CCCCCC2)nc1N`, the compound was classed as inactive in test [1] and in test [3]. For the same compound, the Potency entry in test [17], in [4], in [6], in test [18], in test [8] and in test [10] was “inactive” throughout. Besides, the Potency entry in [16], in test [12], in test [13] and in [14] was “inactive” throughout. For the same compound, in test [7], the activation is 3.31% (inactive). Besides, in test [8], the viability change is -0.682%.

Source of the values: PubChem BioAssay (NCATS).
